Results taken from the supplement of paper PMC6135742.
“And” between values parts separate entries of the source, which are not always exact repeats. Equal entries are not always repeated. Structures can show the parent of a compound that is named as a salt. ± gives the standard deviation of the averaged measurements. Whole data set: some 2,600 compounds, median “MBP+ mature oligodendrocyte number relative to DMSO vehicle control” near -0.34, cut for the highest 2% near 13. The sample as a whole holds a higher share of the highest values than the screen did.

system: jimpy (Plp1 jimpy) mouse iPSC-derived oligodendrocyte progenitor cells; experiment: MBP+ mature oligodendrocyte number relative to DMSO vehicle control (SDs above negative control mean); higher = more surviving jimpy oligodendrocytes (rescue); details: 10 µM; 3 days
Experimental: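 Primary phenotypic screen of >3,000 bioactive compounds (Selleck L1700 and Sigma LO1280 libraries) at a single dose of 10 µM. Compounds were added to jimpy (Plp1 mutant) mouse iPSC-derived OPCs at the start of thyroid hormone-induced oligodendrocyte differentiation, one well per compound in 384-well plates. After 3 days cells were stained for MBP, Sox10 and DAPI and imaged with an Operetta system. MBP+ oligodendrocyte number and total cell number were expressed as the number of SDs above the mean of the DMSO negative control on the same plate (n=16 control wells per plate). Hits were defined as >=4 SD for oligodendrocytes and >=2 SD for total cells.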

| SMILES | MBP+ mature oligodendrocyte number |
| --- | --- |
| O=C1Cc2cc(CCN3CCN(c4nsc5ccccc45)CC3)c(Cl)cc2N1 [Ziprasidone HCl] | 21.9 |
| O=C1Cc2cc(CCN3CCN(c4nsc5ccccc45)CC3)c(Cl)cc2N1 [Ziprasidone hydrochloride monohydrate] | 11.7 |
| O=C1CCc2ccc(OCCCCN3CCN(c4cccc(Cl)c4Cl)CC3)cc2N1 [Aripiprazole] | 5.11 |
| COc1ccc(-c2oc3c(CC=C(C)C)c(O)cc(O)c3c(=O)c2O)cc1 [Icaritin] | -3.18 |
| COc1cc(N2CCC(N3CCN(C)CC3)CC2)ccc1Nc1ncc(Cl)c(Nc2ccccc2S(=O)(=O)C(C)C)n1 | < -6.7 |
| Cn1cnc2c(NCc3ccccc3)nc(NCCO)nc21 [Olomoucine] | 1.83 |
| CC(C)NCC(O)c1ccc(O)c(O)c1 (racemic) [(±)-Isoproterenol hydrochloride] | 0.225 |
| Nc1cc2c(ncn2CCOCP(=O)(O)O)c(=O)[nH]1 [PMEG hydrate] | -1.5 |
| O.O=[Si]=O.O=[Si]=O.O=[Si]=O.O=[Si]=O.[O]=[Mg].[O]=[Mg].[O]=[Mg] | -1.01 |
| NC(N)=N/N=C/c1ccccc1Cl [Sephin-1] | 1.29 |
| CCC(C)(C)c1ccc(CC(C)CN2C[C@@H](C)O[C@@H](C)C2)cc1 (some centres not stated) [Amorolfine HCl] | 28.8 |
| Fc1ccc2[nH]c(CN3CCN(c4ccccn4)CC3)cc2c1 | -1.89 |
| O=C(O)CCCCC1CCSS1 (racemic) [(±)-alpha-Lipoic Acid] | -1.6 |
| O=C(O)Cc1cccc(OCCCN(Cc2cccc(C(F)(F)F)c2Cl)CC(c2ccccc2)c2ccccc2)c1 | 24.5 |
| CN(CCCOc1ccc(Cc2ccccc2)cc1)CCC(=O)O | 0.896 |
| CC1(C)CCC2=C(O1)c1ccccc1C(=O)C2=O [beta-Lapachone] | < -3.97 |
| CC1(C)CCC2=C(O1)c1ccccc1C(=O)C2=O [Beta-Lapachone] | -6.18 |
| CC(C)(Oc1ccc(Cl)cc1)C(=O)O [Clofibric Acid] | 2.94 |
| CC(C)(C)C(=O)C(Oc1ccc(Cl)cc1)n1ccnc1 (configuration not stated) [Climbazole] | 38.6 |
| CCOC(=O)C(C)(C)Oc1ccc(Cl)cc1 [Clofibrate] | 0.667 |
| C[C@H](CCC(=O)NCCS(=O)(=O)O)[C@H]1CC[C@H]2[C@@H]3[C@H](O)C[C@@H]4C[C@H](O)CC[C@]4(C)[C@H]3C[C@H](O)[C@]12C [Sodium Taurocholate hydrate] | -0.433 |
| Cc1cc(C)c(CNC(=O)c2cc(-c3ccc(CN4CCOCC4)cc3)cc3c2cnn3C2CCCC2)c(=O)[nH]1 | 30.2 |
| CCN(c1cc(-c2ccc(CN3CCOCC3)cc2)cc(C(=O)NCc2c(C)cc(C)[nH]c2=O)c1C)C1CCOCC1 | 8.01 |
| CCCc1cc(C)[nH]c(=O)c1CNC(=O)c1cc(-c2ccc(N3CCN(C(C)C)CC3)nc2)cc2c1cnn2C(C)C | < -6.35 |
| CCc1cc2c(cc1N1CCC(N3CCOCC3)CC1)C(C)(C)c1[nH]c3cc(C#N)ccc3c1C2=O | -2.2 |
| NC(=O)[C@@H](CCC(F)(F)F)N(Cc1ccc(-c2ncon2)cc1F)S(=O)(=O)c1ccc(Cl)cc1 | 4.21 |

| SMILES | MBP+ mature oligodendrocyte number |
| --- | --- |
| CCn1c(=O)c2c(nc(/C=C/c3ccc(OC)c(OC)c3)n2C)n(CC)c1=O [Istradefylline] | -4.18 |
| Cn1cc(C2=C(c3cn(CCCSC(=N)N)c4ccccc34)C(=O)NC2=O)c2ccccc21 [Ro 31-8220 Mesylate] | -5.25 |
| Cn1cc(/C=C2\C(=O)Nc3cccnc32)c2ccccc21 | -3.63 |
| Cn1cc(C2=C(c3ccc(Cl)cc3Cl)C(=O)NC2=O)c2ccccc21 | 22.4 and 12.6 |
| Cc1[nH]c2ccccc2c1CCNCc1ccc(/C=C/C(=O)NO)cc1 [Panobinostat (LBH589)] | < -6.7 |
| CN(CC[C@@H](Oc1ccc(C(F)(F)F)cc1)c1ccccc1)CC(=O)[O-].[Li+] | 0.588 |
| Clc1ccc(COC(Cn2ccnc2)c2ccc(Cl)cc2Cl)cc1 (configuration not stated) [Econazole nitrate] | 5.37 |
| Clc1ccc(COC(Cn2ccnc2)c2ccc(Cl)cc2Cl)c(Cl)c1 (configuration not stated) [Miconazole] | -1.9 |
| Clc1ccc(C(Cn2ccnc2)OCc2c(Cl)cccc2Cl)c(Cl)c1 (configuration not stated) [Isoconazole nitrate] | 22.9 |
| Clc1ccc(COC(Cn2ccnc2)c2ccc(Cl)cc2Cl)c(Cl)c1 (configuration not stated) [Miconazole Nitrate] | -3.62 |
| COc1ccc(C2(CNC(=O)c3ccc(NC(=O)c4ccco4)cc3)CCOCC2)cc1 | -2.6 |
| CC(Cc1ccc(O)c(O)c1)(NN)C(=O)O (stereo not drawn) [S-(-)-Carbidopa] | -1.01 |
| Cc1nccn1CC1CCc2c(c3ccccc3n2C)C1=O (configuration not stated) [Ondansetron HCl] | 12.8 |
| Nc1cc(Cl)c(NC2=NCCN2)c(Cl)c1 [p-Aminoclonidine hydrochloride] | -0.786 |
| CNC(=O)CN(CCN(CCN(CC(=O)[O-])CC(=O)NC)CC(=O)[O-])CC(=O)[O-].[Gd+3] [Gadodiamide] | < -5.15 |
| C#C[C@]1(O)CC[C@H]2[C@@H]3CCc4cc(OC)ccc4[C@H]3CC[C@@]21C [Mestranol] | 12.8 |
| C#C[C@]1(O)CC[C@H]2[C@@H]3CCc4cc(O)ccc4[C@H]3CC[C@@]21C [Ethinyl Estradiol] | 0.433 |
| C#C[C@]1(O)CC[C@H]2[C@@H]3CCC4=CC(=O)CC[C@@H]4[C@H]3CC[C@@]21C [Norethindrone] | 6.57 |
| O=C(Nc1ccc2c(c1)CCN(Cc1ncn[nH]1)C2)c1ccccc1-c1ccc(C(F)(F)F)cc1 | 2 |
| c1ccc2c(c1)CCC[C@H]2Nc1nc2ccccc2[nH]1 [NS8593 hydrochloride] | -0.125 |
| NC(=O)NO [Hydroxyurea] | 0.603 ± 0.14 |
| CO[C@H]1C[C@@H]2CC[C@@H](C)[C@@](O)(O2)C(=O)C(=O)N2CCCC[C@H]2C(=O)O[C@H]([C@H](C)C[C@@H]2CC[C@@H](O)[C@H](OC)C2)CC(=O)[C@H](C)/C=C(\C)[C@@H](O)[C@@H](OC)C(=O)[C@H](C)C[C@H](C)/C=C/C=C/C=C/1C [Rapamycin (Sirolimus)] | -5.74 |
| Cc1ccc(F)c(NC(=O)Nc2ccc(-c3cccc4[nH]nc(N)c34)cc2)c1 [Linifanib (ABT-869)] | -5.74 |
| Cc1cc(NC(=O)Nc2ccc(N(C)C)cc2)c2cc(F)cc(F)c2n1 | 29.4 |
| COc1ccc(Cl)cc1NC(=O)Nc1cc(C)nc2ccccc12 | -4.52 |
| CN1c2ccccc2C(=O)N2CCc3c([nH]c4ccccc34)C21 (stereo in doubt) [Evodiamine] | -2.4 |

| SMILES | MBP+ mature oligodendrocyte number |
| --- | --- |
| Cc1ccc(NCCCc2ccccc2)c(N)c1 | < -6.35 |
| CC(C)S(=O)(=O)N[C@H]1CCOC[C@@H]1c1ccc(-c2ccc(C#N)s2)cc1 | -3.15 |
| CO[C@@H](C(=O)N1Cc2[nH]nc(NC(=O)c3ccc(N4CCN(C)CC4)cc3)c2C1)c1ccccc1 | -6.61 |
| CC(=O)[C@H]1CC[C@H]2[C@@H]3C=CC4=CC(=O)CC[C@@]4(C)[C@@H]3CC[C@]12C [Dydrogesterone] | 0.153 |
| CC(=O)[C@H]1CC[C@H]2[C@@H]3CCC4=CC(=O)CC[C@]4(C)[C@H]3CC[C@]12C [Progesterone] | 15.4 ± 7.2 |
| C[C@]12C[C@H](O)[C@H]3[C@@H](CCC4=CC(=O)CC[C@@]43C)[C@@H]1CC[C@@H]2C(=O)CO [Corticosterone] | 1.49 |
| O=C1NC(=O)c2c1c(-c1ccccc1)cc1[nH]c3ccc(O)cc3c21 | < -3.97 |
| CNC(=O)c1ccc(N2C(=S)N(c3ccc(C#N)c(C(F)(F)F)c3)C(=O)C2(C)C)cc1F [Enzalutamide (MDV3100)] | 16.6 |
| CC1(C)NC(=O)N(c2ccc([N+](=O)[O-])c(C(F)(F)F)c2)C1=O [Nilutamide] | -0.755 |
| CNC(=O)c1ccc(N2C(=S)N(c3cnc(C#N)c(C(F)(F)F)c3)C(=O)C23CCC3)cc1F | 5.74 |
| N=C(N)SCCc1c[nH]cn1 [Imetit dihydrobromide] | -0.363 |
| Cc1cc(-c2ncc(CC(=O)Nc3ccc(-c4cnccn4)cn3)cc2C)ccn1 | 13.8 |
| Cc1cc(-c2ccc(CC(=O)Nc3ccc(-c4cccnc4)cc3)cc2)ccn1 | 23.2 |
| Cc1ccc(NC(=O)c2ccc(CN3CCN(C)CC3)cc2)cc1Nc1nccc(-c2cccnc2)n1 [Imatinib (STI571)] | -4.36 |
| Cc1ccc(NC(=O)c2ccc(CN3CCN(C)CC3)cc2)cc1Nc1nccc(-c2cccnc2)n1 [Imatinib Mesylate (STI571)] | -5.56 |
| O=C(Nc1cccnc1)c1cc(-c2ccnc(F)c2)ccc1OCc1ccccc1 | -0.282 |
| COC[C@H](NC(=O)c1cnc(C)s1)C(=O)N[C@@H](COC)C(=O)N[C@@H](Cc1ccccc1)C(=O)[C@@]1(C)CO1 [Oprozomib (ONX 0912)] | -5.76 |
| COc1cc2c(cc1O)[C@@H](Cc1ccc(O)c(Oc3ccc(C[C@@H]4c5cc(OC)c(OC)cc5CCN4C)cc3)c1)N(C)CC2 [Daurisoline] | < -3.85 |
| Nc1nc2c(ncn2[C@@H]2O[C@H](CO)[C@@H](O)[C@@H]2O)c(=O)[nH]1 [Ara-G hydrate] | -0.925 |
| Nc1ncnc2c1ncn2C1CCCC1 [9-cyclopentyladenine] | -1.18 |
| COc1cc2c(cc1-c1c(C)noc1C)ncc1[nH]c(=O)n([C@H](C)c3ccccn3)c12 | < -6.01 |
| Nc1nccc2c1ncn2[C@@H]1O[C@H](CO)[C@@H](O)[C@H]1O [3-deazaadenosine] | -1.07 |
| OC(CN1CCC(Cc2ccc(F)cc2)CC1)c1ccc(Cl)cc1 (configuration not stated) [Eliprodil] | 13.4 |
| O=C(CCCN1CCC(O)(c2ccc(Cl)cc2)CC1)c1ccc(F)cc1 [Haloperidol] | 2.36 ± 1.1 |
| O=C1[C@H](CC[C@H](O)c2ccc(F)cc2)[C@@H](c2ccc(O)cc2)N1c1ccc(F)cc1 [Ezetimibe] | 2.95 |
